High-throughput results: PubChem, several laboratories
UBC9 SUMO inh: SUMOylation inhibition | P63279 | HTRF SUMOylation assay, SAE1/SAE2 + UBC9, in vitro | inhibition, % at 35 µM | hit rate 0.36% among 290,000; in the data active means inhibition above about 50%, passing the limit was not always enough
UBC13 inh: blocks human UBC13 polyubiquitin chain formation; P61088; TR-FRET; inhibition, % at 20 µM; hit rate 0.47% among 330,000; in the data active means inhibition above about 45%, passing the limit was not always enough
NR3A LBD binder: modulators (binders) of human NR3A ligand-binding domain. NR3A LBD differential scanning fluorimetry, Tm shift; 0% = protein alone, 100% = glycine-bound protein. Tm shift relative to glycine control, % at 25 µM. hit rate 2.5% among 340,000. AID 1259313;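 active means melting temperature shift of at least 10% of the positive control shift, at one fixed dose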
HGIII-sPLA2 inh: Blocks human group III sPLA2 activity | Q9NZ20 | QFRET BODIPY PC-A2 liposome hydrolysis, fluorescence | inhibition, % at 12.2 µM | hit rate 0.56% among 370,000 | AID 743126;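 active means inhibition above mean plus 3 SD of compounds lying within the high and low control bounds, cut at about 19% in these data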
Target sequence (Q9NZ20 whole entry, looked up): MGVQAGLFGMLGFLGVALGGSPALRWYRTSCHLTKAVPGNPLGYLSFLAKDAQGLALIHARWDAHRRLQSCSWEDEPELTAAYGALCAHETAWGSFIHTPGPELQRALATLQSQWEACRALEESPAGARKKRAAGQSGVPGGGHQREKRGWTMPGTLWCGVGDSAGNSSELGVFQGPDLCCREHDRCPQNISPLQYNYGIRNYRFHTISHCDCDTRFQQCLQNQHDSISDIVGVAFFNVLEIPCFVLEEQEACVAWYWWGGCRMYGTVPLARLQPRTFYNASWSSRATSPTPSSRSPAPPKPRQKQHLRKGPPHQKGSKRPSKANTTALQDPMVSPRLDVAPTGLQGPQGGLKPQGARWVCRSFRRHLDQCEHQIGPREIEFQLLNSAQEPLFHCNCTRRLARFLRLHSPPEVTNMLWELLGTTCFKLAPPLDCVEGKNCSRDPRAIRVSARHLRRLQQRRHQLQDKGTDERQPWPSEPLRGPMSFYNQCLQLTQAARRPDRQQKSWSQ
Of the large screens only hits and unclear results are named; the others gave an inactive call. This is a sample that favours compounds with a hit; in the whole collection about 3.3% have one here.

CCCOC(=O)c1c(-c2ccccc2)nc(CC)c(C(=O)SCC)c1CCC	NR3A LBD binder 10 (no result: UBC9 SUMO inh)
CCN(Cc1ccccc1)C(=O)CCCN1C(=O)COc2ccc(C)cc21	none (no result: UBC9 SUMO inh, UBC13 inh, NR3A LBD binder)
O=C(O)c1ccc(CSc2nc(-c3ccc(Cl)cc3)cc(C(F)(F)F)n2)cc1	NR3A LBD binder 38
CCCCn1c(N)c(N(CC(C)C)C(=O)CSc2nnc(-c3ccc(Cl)cc3)o2)c(=O)[nH]c1=O	NR3A LBD binder 10 (no result: UBC9 SUMO inh)
Cc1ccccc1NCC(=O)N/N=C/c1ccc[nH]1	none (no result: UBC9 SUMO inh, UBC13 inh, NR3A LBD binder)
CCN1CCc2c(C#N)c(N3CCCCC3)nc(N3CCOCC3)c2C1	none
CCN(CC)Cc1c(O)ccc2c(=O)c(Oc3ccccc3OC)coc12	UBC9 SUMO inh 52
O=C(CNc1ccc2ccccc2c1)N/N=C/C=C/c1cccc([N+](=O)[O-])c1	NR3A LBD binder 22
COc1ccc(CN(C)CC#Cc2ccccc2)c(OC)c1	none (no result: UBC9 SUMO inh, UBC13 inh, NR3A LBD binder)
COc1ccc2c(c1)N=CN1CCc3c([nH]c4ccccc34)C3=NCC[C@@]321	none (no result: UBC9 SUMO inh, UBC13 inh, NR3A LBD binder)
C=C(C)COc1ccc(-c2n[nH]c(C)c2-c2ccc(Br)cc2)c(O)c1	NR3A LBD binder 32
COc1ccccc1NC(=O)Nc1nc(CC(=O)Nc2ccc(OC)c(OC)c2)cs1	NR3A LBD binder 17 (no result: UBC9 SUMO inh)
CC(C)(C)c1ccc(CSc2nnc(-c3ccccn3)n2Cc2ccco2)cc1	NR3A LBD binder 20
O=C1CC(c2ccc(O)c(O)c2)Oc2c1ccc(O)c2O (configuration not stated)	UBC9 SUMO inh 73
O=[N+]([O-])c1[nH]cnc1/C=C/c1ccccc1	NR3A LBD binder 22.3
O=C(Nc1cccc(Cl)c1)Nc1nnc(-c2ccncc2)s1	UBC9 SUMO inh 56, NR3A LBD binder 27
CCN(CC)C(=O)c1ccc(C(CCOC(=O)Oc2ccccc2)c2ccc(OC)cc2)cc1 (configuration not stated)	none (no result: UBC9 SUMO inh, UBC13 inh, NR3A LBD binder)
COC(=O)c1ccc(Cn2ccc3ccc(-c4ccc5ccn(C(=O)c6ccc(C)cc6)c5c4)cc32)cc1	none (no result: UBC9 SUMO inh, UBC13 inh, NR3A LBD binder)
O=C1/C(=C\c2ccc(O)cc2)SC(=S)N1Cc1ccccc1	NR3A LBD binder 34.0
C=CCN1C(=O)[C@@H](CC(=O)NCCc2ccccc2OC)[C@]2(C(=O)OCC)CCCCC/C=C/12	none (no result: UBC9 SUMO inh, UBC13 inh, NR3A LBD binder)
O=C(N/N=C/c1c[nH]c2ccccc12)c1ccc(Br)cc1	NR3A LBD binder 29.8
CCc1ccc2[nH]c3nc(N/N=C/c4cccc(O)c4)nnc3c2c1	NR3A LBD binder 17.6
COc1cccc(Nc2nnc(SCN3C(=O)c4ccccc4C3=O)s2)c1	none
CCCNC(=O)CN(CCc1ccccc1)S(C)(=O)=O	NR3A LBD binder 12.7
COCCCN1C(=O)[C@H](CC(=O)N2CCSCC2)[C@]2(C(=O)OC)CCCCC=C12	none (no result: UBC9 SUMO inh, UBC13 inh, NR3A LBD binder)
CCOC(=O)[C@]12CCCC=C1N(Cc1ccc(OC)cc1)C(=O)[C@@H]2CC(=O)N1CCSCC1	none (no result: UBC9 SUMO inh, UBC13 inh, NR3A LBD binder)
COc1ccc(N2CCN(CCNS(=O)(=O)c3ccc(Br)s3)CC2)cc1	none (no result: UBC9 SUMO inh, UBC13 inh, NR3A LBD binder)
Cc1ccc(NC(=O)c2cc(-c3cc(Cl)ccc3O)n[nH]2)cc1C	NR3A LBD binder 29.2
CCCc1cc(=O)[nH]c(Nc2ccc(Cl)cc2)n1	none
CC(=O)OCCCN1C(=O)CCC12CCC(C)CC2 (configuration not stated)	none (no result: UBC9 SUMO inh, UBC13 inh, NR3A LBD binder)
CCOC(=O)/C(C#N)=C/c1c(Oc2cc(C)cc(C)c2)nc2ccccn2c1=O	NR3A LBD binder 15
CCN(CC)C(=O)CC[C@H]1CC[C@]2(CCCN(Cc3ccc(N(C)C)cc3)C2)O1	none (no result: UBC9 SUMO inh, UBC13 inh, NR3A LBD binder)
CC(=O)OC(C)(C)/C=C/C(=O)[C@](C)(O)C1[C@H](O)C[C@@]2(C)C3CC=C4C(C=C(O[C@@H]5O[C@H](CO)[C@@H](O)[C@H](O)[C@H]5O)C(=O)C4(C)C)[C@]3(C)C(=O)C[C@]12C (some centres not stated)	NR3A LBD binder 16 (no result: UBC9 SUMO inh)
CSc1ccc(Cl)c(C(=O)OCC(=O)NC2CC2)c1	NR3A LBD binder 11.7
COC(=O)c1ccccc1NC(=O)CSc1nc2ccccc2c(=O)[nH]1	none
CC(C)C[C@H](NC1(C(=O)NC2CCCCC2)CCOCC1)C(=O)NCC(c1ccccc1)c1ccccc1	none (no result: UBC9 SUMO inh, UBC13 inh, NR3A LBD binder)
CC(C)(C)[C@@H]1/C(=C/C2CC2)N2C(=O)C[C@@H](c3ccccc3)N=C2N1Cc1ccc2c(c1)OCO2	none (no result: UBC9 SUMO inh, UBC13 inh, NR3A LBD binder)
CCC(=O)NC(NC(=S)Nc1cccc2cccnc12)C(Cl)(Cl)Cl (configuration not stated)	none
CN(C)c1ccc(C(=O)OCc2ccccc2)cc1	none
O=C(Nc1ccc(Cl)cc1)c1ccc(CN2CCc3ccccc3C2)cc1	HGIII-sPLA2 inh 20
